The text below walks through data of ChEMBL document CHEMBL3433997, “St. Jude Leishmania screening dataset” (2016).

What all share (type): functional
Assay [1] concerns the target Solute carrier family 2, facilitated glucose transporter member 1 (Homo sapiens) (UniProt P11166). Kind of assay: ST_JUDE_LEISH: Cytotoxicity at 2uM final concentration against transgenic Leishmania Mexicana promastigotes LmGLUT1 that are glucose transport deficient and complemented with the human glucose transporter GLUT1. Activity is measured by DNA content using SYBR green in vitro.

Assay [2] deals with Hexose transporter 1 (Plasmodium falciparum) (UniProt O97467). Description: ST_JUDE_LEISH: Cytotoxicity at 2uM final concentration against transgenic Leishmania Mexicana promastigotes LmPfHT that are glucose transport deficient and complemented with the Plasmodium falciparum hexose transporter. Activity is measured by DNA content using SYBR green in vitro.
Assay [3] addresses Glucose transporter (Leishmania mexicana) (UniProt O61059). Description: ST_JUDE_LEISH: Cytotoxicity at 2uM final concentration against transgenic Leishmania Mexicana promastigotes LmGT2 that are glucose transport deficient and complemented with the L. Mexicana glucose transporter 2. Activity is measured by DNA content using SYBR green in vitro.

Chain of Solute carrier family 2, facilitated glucose transporter member 1 (Homo sapiens) (P11166 whole entry): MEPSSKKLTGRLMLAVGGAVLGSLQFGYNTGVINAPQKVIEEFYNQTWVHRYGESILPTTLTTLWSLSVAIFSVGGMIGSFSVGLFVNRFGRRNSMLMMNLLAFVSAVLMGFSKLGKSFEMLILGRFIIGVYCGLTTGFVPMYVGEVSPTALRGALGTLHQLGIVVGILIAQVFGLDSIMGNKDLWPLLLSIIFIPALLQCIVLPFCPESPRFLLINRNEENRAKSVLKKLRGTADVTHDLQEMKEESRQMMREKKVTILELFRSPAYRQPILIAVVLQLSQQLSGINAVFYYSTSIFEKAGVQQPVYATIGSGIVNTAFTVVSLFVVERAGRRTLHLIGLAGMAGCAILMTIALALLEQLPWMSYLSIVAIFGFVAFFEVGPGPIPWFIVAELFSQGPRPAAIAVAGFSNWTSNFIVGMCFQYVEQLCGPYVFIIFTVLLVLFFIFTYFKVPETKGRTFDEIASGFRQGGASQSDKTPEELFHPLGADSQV

For the molecule `Cc1cccn2c(=O)c3cc(C(=O)NC(C)c4ccccc4)c(=N)n(CCc4ccccc4)c3nc12` (configuration not stated), the inhibition amounted to 12.2% in assay [1], 16.8% in assay [2] and 11.9% in assay [3].

Turning to `COc1ccc(Oc2ccc(-c3c(O)cc(C)nc3C)cc2)cc1`, the inhibition in assay [1] turned out to be 2.96%; in assay [2] it was 3.75%; in assay [3], 1.27%.

Regarding `O=C(Nc1cccc(C(F)(F)F)c1)Nc1ccc(F)c([N+](=O)[O-])c1`, the inhibition in assay [1] was 2.84%; in assay [2], 3.09%; in assay [3], -0.74%.

Consider `CC(C)(C)c1cc(C(=O)N2CCN(c3cnccn3)CC2)n(Cc2ccccc2)n1`, for which the inhibition in assay [1] was 4.57%; in assay [2], 4.68%; in assay [3], 4.9%.

In the case of `Cn1cncc1-c1ccc2ncnc(Nc3ccc4c(cnn4Cc4ccccc4)c3)c2c1`, the inhibition in assay [1] came to 1.39%; in assay [2], 2.21%; in assay [3], 1.22%.

With `Clc1ccc2c(N3CCCNCC3)ccnc2c1`, the results for the inhibition in assay [1], in assay [2] and in assay [3] were 1.53%, 1.07% and 4.48%, respectively.

As to `CCCCCCCc1c(C)nc2ccccc2c1O`, the inhibition was found to be 6.82% in assay [1], 6.3% in assay [2] and 2.82% in assay [3].

In the case of `Cc1nc2nc(N)nc(N)c2c(C)c1Cc1ccc(N)cc1`, the inhibition worked out at 3.4% in assay [1], 8.1% in assay [2] and 1.88% in assay [3].

As for `COc1cccc(-c2csc(C(=O)NCC3CCN(Cc4ccc(C(C)(C)C)cc4)C3)c2)c1` (configuration not stated), the inhibition is 3.1% in assay [1], -1.27% in assay [2] and 2.46% in assay [3].

For the molecule `CN1CCCN(Cc2ccc(-c3ccc(NS(=O)(=O)c4cccc5cccnc45)cc3)cc2)CC1`, the inhibition in assay [1] was found to be 5.67%; in assay [2], 3.68%; in assay [3], 0.05%.

`CCN(CC)CC#Cc1ccc2[nH]c(C)c(Cl)c(=O)c2c1`: the inhibition in assay [1] came to 3.66%; in assay [2], 3.51%; in assay [3], 4.12%.

Consider `Cc1[nH]c(C)c(-c2ccc(-c3ccc(OC(F)(F)F)cc3)nc2)c(=O)c1Br`, for which the values for the inhibition in assay [1], in assay [2] and in assay [3] were 9.71%, 8.43% and 8.85%, respectively.

As to `CN1CCN(Cc2cccc(-c3ccc4c(Nc5cc(O)c(Cl)cc5F)ccnc4c3)c2)CC1`, the inhibition is 2.16% in assay [1], 6.74% in assay [2] and 13% in assay [3].

`CC=Cc1cc(Cc2c[nH]c(=N)[nH]c2=N)cc(CCC)c1OC`: the inhibition amounted to 10.8% in assay [1], 8.99% in assay [2] and 4.71% in assay [3].

Turning to `CCCC[C@H](NC(=O)O[C@H](COc1ccc(OCc2ccccc2)cc1)C(C)(C)C)C(=O)C(=O)Nc1cc[nH]n1`, the inhibition in assay [1] came to 3.68%; in assay [2] it was 3.22%; in assay [3] it was 1.64%.

For `O=C(Nc1ccc(-c2cccc(-c3nc4cc(C(F)(F)F)ccc4[nH]3)c2)cc1)c1cccnc1`, the inhibition is 0.28% in assay [1], 0.06% in assay [2] and -1.11% in assay [3].

For the molecule `CN(C)CCOc1cc(O)c2c(c1)OC(C)(C)C=C2c1cccs1`, the inhibition in assay [1] was -0.97%; in assay [2], -1.11%; in assay [3] it was -0.34%.

For `O=c1cc(NCCCNC2CCc3ccc(Cl)cc32)[nH]c2ccccc12` (configuration not stated), the inhibition in assay [1] is -2.61%; in assay [2], -0.73%; in assay [3] it was 1.83%.

In the case of `Cc1ccccc1C1CCN(C2CCC(NC(=O)c3ccc(-c4ccccc4)s3)CC2)CC1` (configuration not stated), the inhibition in assay [1] turned out to be 1.32%; in assay [2], 0.48%; in assay [3], 0.02%.

As to `Cc1cccc2nc(-c3cccc(-c4cccc(NC(=O)CN5CCN(C)CC5)c4)c3)[nH]c12`, the inhibition in assay [1] is 8.23%; in assay [2], 7.52%; in assay [3], 6.83%.

Take `CN(C)CC(=O)NCC(NCCCNc1cc(=O)c2ccccc2[nH]1)c1cc(Br)cc(Br)c1` (configuration not stated): the results for the inhibition in assay [1], in assay [2] and in assay [3] were 5.5%, 5.13% and 5.64%, respectively.

Regarding `O=C1Nc2cccc3c2C1(CCCCN1CCC(c2c(-c4ccc(F)cc4)[nH]c4ccccc24)CC1)CCC3` (configuration not stated), the figures for the inhibition in assay [1], in assay [2] and in assay [3] were 5.51%, 5.23% and 6.27%, respectively.

Regarding `CC(C)NCc1cccc(-c2cccc(NC(=O)c3cccc(Cl)c3)c2)c1`, the inhibition in assay [1] was -0.03%; in assay [2], 0.9%; in assay [3] it was 4.05%.

For `COc1cc2nccc(Nc3cccc(Oc4ccccc4)c3)c2cc1OC`, the values for the inhibition in assay [1], in assay [2] and in assay [3] were 12.8%, 14.4% and 9.3%, respectively.

As to `N=C(NCc1ccccc1)Nc1nc(-c2ccc(OCCCn3ccnc3)cc2)cs1`, the inhibition in assay [1] is 29.9%; in assay [2] it was 35.3%; in assay [3], 15.5%.

For `CCOC(=O)c1[nH]c2cc(Cl)cc(Cl)c2c1/C=C/C(=O)Nc1ccc(-c2cnc(NC(C)=O)[nH]2)cc1`, the inhibition in assay [1] was -1.61%; in assay [2], -2.31%; in assay [3], -1.73%.

Turning to `N=C(Nc1nc(-c2ccccn2)cc2ccccc12)c1cccc(Cl)c1`, the inhibition was 50.7% in assay [1], 48.7% in assay [2] and 18.1% in assay [3].

As for `COc1cccc(Nc2c(C(N)=O)cnc3ccc(-c4ccc([S+](C)[O-])cc4)cc23)c1` (configuration not stated), the inhibition in assay [1] worked out at 2.64%; in assay [2], 4.5%; in assay [3], 0.66%.

In the case of `CCN1CCN(Cc2ccc(-c3ccc(NS(=O)(=O)c4cccc5cccnc45)cc3)cc2)CC1`, the inhibition amounted to 20.6% in assay [1], 14% in assay [2] and 9.92% in assay [3].

With `COc1cc2nc(N3CC(C)N(C(=O)Cc4ccc(-c5ccccc5)cc4)C(C)C3)nc(N)c2cc1OC` (configuration not stated), the inhibition in assay [1] came out at 6.24%; in assay [2], 5.22%; in assay [3] it was 3.8%.

For the molecule `Cc1ccc(NC(=O)c2ccc(CN3CCCN(Cc4cccc(Cl)c4)CC3)cc2)cc1C`, the inhibition in assay [1] worked out at 3.09%; in assay [2], 3.31%; in assay [3] it was 2.64%.

As to `CS(=O)(=O)c1ccc(-c2cnc(N)c(-c3ccc(O)cc3)c2)cc1`, the inhibition in assay [1] came to 2.19%; in assay [2], 1.67%; in assay [3] it was 1.48%.

For `O=C(/C=C/c1ccc(Cl)c(Cl)c1)NCCCCCCN1CCCN(C(=O)Nc2cc(F)cc(F)c2)CC1`, the values for the inhibition in assay [1], in assay [2] and in assay [3] were 0.71%, 1.42% and -1.02%, respectively.

Turning to `CCN(CC)/C(=N\CCCCCC/N=C(\NC(=N)c1ccc(Cl)cc1)N(CC)CC)NC(=N)c1ccc(Cl)cc1`, the inhibition in assay [1] worked out at 1.79%; in assay [2], 2.4%; in assay [3], 2.59%.

What is called inhibition is the relative decrease from the control value, in per cent.
